Values joined by “and” are separate entries in the source; they are usually repeats but may differ in a detail not shown here. Identical values can stand only once. Active and inactive are the calls of the source. How the source made its calls: active means hit-call score of the fitted dose curve at least 0.9, where 1 is the maximum; inactive means score below 0.9.
Tests used:
Details in all cases: primary human HUVEC with PBMC; actives raise or lower the signal
[1] = BSK_LPS_PGE2: BioMAP Diversity Plus: LPS Assay for Prostaglandin E2 (PGE2) Biomarker Activity (AID 2283082);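 on AC50: secreted prostaglandin E2 measured by ELISA in LPS-stimulated co-culture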
Method in brief: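 LPS-activated HUVEC/PBMC co-culture; cmpd dosed, 24 h; PGE2 by ELISA; bidirectional fit vs DMSO; SRB (0.1%, TCA-fixed, 560 nm) in parallel plates for overt cytotox.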

[2] = read-out: Macrophage colony-stimulating factor (MCSF), CSF1 (gene 1435); assay: BSK_LPS_MCSF: BioMAP Diversity Plus: LPS Assay for Macrophage colony-stimulating factor (MCSF) Biomarker Activity (AID 2283083)
Method in brief: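 ELISA readout of M-CSF after 24 h compound exposure in a human endothelial/PBMC co-culture. Activity, in either direction, is fitted relative to DMSO vehicle.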

[3] = read-out: Tissue Factor, F3 (gene 2152); assay: BSK_LPS_TissueFactor: BioMAP Diversity Plus: LPS Assay for Tissue Factor Biomarker Activity (AID 2283084)
Method in brief: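 ELISA signal for cell-surface Tissue Factor (CD142) was read 24 h after compound dosing of an LPS-stimulated human endothelial–PBMC primary co-culture. Gain or loss of signal was scored relative to DMSO.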

[4] = read-out: Tumor necrosis factor (Homo sapiens) (UniProt P01375); assay: BSK_LPS_TNFa: BioMAP Diversity Plus: LPS Assay for Tumour Necrosis Factor alpha (TNFa) Biomarker Activity (AID 2283085)
Method in brief: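 Read-out is ELISA of TNFa in primary human endothelial cell–PBMC co-cultures at 24 h after compound. Activity in either direction was fitted against DMSO.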

[5] = read-out: Vascular cell adhesion molecule 1 (VCAM1), VCAM1 (gene 7412); assay: BSK_LPS_VCAM1: BioMAP Diversity Plus: LPS Assay for Vascular cell adhesion molecule 1 (VCAM1) Biomarker Activity (AID 2283086)
Method in brief: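 HUVEC + PBMC co-culture, LPS system; compound 24 h; VCAM-1 by ELISA; bidirectional fit vs DMSO control; parallel SRB (0.1%, TCA-fixed, 560 nm) for cytotoxicity.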

CD38, CD38 (gene 952) = assay: BSK_SAg_CD38: BioMAP Diversity Plus: SAg Assay for CD38 Biomarker Activity (AID 2283087)
Method in brief: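 Human HUVEC plus PBMC co-culture stimulated with superantigen; CD38 measured by ELISA 24 h after chemical dosing. Fluorescence read-out, bidirectional fit against DMSO; cytotoxicity tracked in parallel by SRB and Alamar Blue.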

CD40, CD40 (gene 958) = assay: BSK_SAg_CD40: BioMAP Diversity Plus: SAg Assay for CD40 Biomarker Activity (AID 2283088)
Method in brief: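 Compounds were dosed onto a human primary endothelial–PBMC co-culture, and after 24 h CD40 was quantified by ELISA using a fluorescence signal. Activity in either direction was fitted relative to DMSO.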

CD69, CD69 (gene 969) = assay: BSK_SAg_CD69: BioMAP Diversity Plus: SAg Assay for CD69 Biomarker Activity (AID 2283089);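 on AC50: cell surface CD69 protein quantified by ELISA with fluorescence detection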
Method in brief: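 Values derive from bidirectional fitting relative to DMSO vehicle. Cells: umbilical vein endothelium plus peripheral blood mononuclear cells, treated 24 h before fluorescent ELISA for CD69.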

[6] = read-out: Monocyte Chemoattractant Protein-1 (MCP1), CCL2 (gene 6347); assay: BSK_SAg_MCP1: BioMAP Diversity Plus: SAg Assay for Monocyte Chemoattractant Protein-1 (MCP1) Biomarker Activity (AID 2283090)
Method in brief: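 MCP-1 levels in the endothelial–PBMC SAg co-culture were quantified by ELISA at 24 h post-dosing; both increases and decreases versus DMSO scored. Cytotoxicity monitored by SRB total protein in parallel cultures.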

[7] = read-out: E-selectin (Homo sapiens) (UniProt P16581); assay: BSK_SAg_Eselectin: BioMAP Diversity Plus: SAg Assay for Eselectin Biomarker Activity (AID 2283091)
Method in brief: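 Co-culture: HUVEC + PBMC. Dose compound; 24 h. ELISA for E-selectin. Bidirectional fit vs DMSO.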

Measured: AC50

Chain of E-selectin (Homo sapiens) (P16581 whole entry, looked up): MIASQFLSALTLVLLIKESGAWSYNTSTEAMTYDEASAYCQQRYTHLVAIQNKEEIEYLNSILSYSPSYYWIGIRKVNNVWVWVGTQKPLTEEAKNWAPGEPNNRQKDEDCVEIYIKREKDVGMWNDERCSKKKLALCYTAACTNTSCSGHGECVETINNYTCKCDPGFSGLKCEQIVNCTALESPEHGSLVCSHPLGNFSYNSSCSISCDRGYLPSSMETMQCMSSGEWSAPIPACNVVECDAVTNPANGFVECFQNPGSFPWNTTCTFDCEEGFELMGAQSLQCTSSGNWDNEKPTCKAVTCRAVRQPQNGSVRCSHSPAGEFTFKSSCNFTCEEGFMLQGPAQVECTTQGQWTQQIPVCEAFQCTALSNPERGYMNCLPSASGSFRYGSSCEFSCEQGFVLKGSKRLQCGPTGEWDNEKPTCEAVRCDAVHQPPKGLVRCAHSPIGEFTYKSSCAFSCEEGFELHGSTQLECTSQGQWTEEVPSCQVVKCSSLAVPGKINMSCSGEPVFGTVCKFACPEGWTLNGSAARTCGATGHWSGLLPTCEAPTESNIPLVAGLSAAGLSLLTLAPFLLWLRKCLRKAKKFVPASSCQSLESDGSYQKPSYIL
Chain of Tumor necrosis factor (Homo sapiens) (P01375 whole entry, looked up): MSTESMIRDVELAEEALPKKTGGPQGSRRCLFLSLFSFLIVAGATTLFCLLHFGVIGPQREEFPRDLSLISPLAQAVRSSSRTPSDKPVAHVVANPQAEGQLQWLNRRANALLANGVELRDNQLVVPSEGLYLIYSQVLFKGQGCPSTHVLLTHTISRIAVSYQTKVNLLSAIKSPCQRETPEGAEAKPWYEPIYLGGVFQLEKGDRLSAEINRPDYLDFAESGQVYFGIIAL

CC(=O)[C@H]1CC[C@H]2[C@@H]3CC=C4C[C@@H](O)CC[C@]4(C)[C@H]3CC[C@]12C
active: [1] 3.97 µM | [3] 9.59 µM and 11.8 µM
inactive: all other assays above

CCCCC/C=C/C=C/C=O
active: [2] 33.2 µM | [3] 31.9 µM | [4] 30.8 µM | [5] 30 µM | CD38, CD38 (gene 952) 31.7 µM | CD40, CD40 (gene 958) 20 µM | CD69, CD69 (gene 969) 30 µM | [6] 31.2 µM | [7] 28.3 µM

CCCCC(CC)COCCC#N (configuration not stated)
inactive: all assays above

CN(CCOc1ccc(CC2SC(=O)NC2=O)cc1)c1ccccn1 (configuration not stated)
active: [1] 0.121 µM | [3] 24.9 µM | CD38, CD38 (gene 952) 20 µM | CD40, CD40 (gene 958) 20 µM | CD69, CD69 (gene 969) 20 µM | [6] 20 µM | [7] 20 µM
inactive: [2] | [4] | [5]

O=C(O)c1ccc([N+](=O)[O-])cc1
not listed: [1]
inactive: all other assays above

Nc1cc([N+](=O)[O-])ccc1O
not listed: [1]
inactive: all other assays above

CC(=O)Nc1ccccc1O
not listed: [1]
inactive: all other assays above

C=C(C)C(=O)O[C@H]1C[C@@H]2CC[C@@]1(C)C2(C)C
active: [2] 29.9 µM | [3] 36.8 µM | [5] 30.6 µM | CD38, CD38 (gene 952) 33.8 µM | CD40, CD40 (gene 958) 31.8 µM | CD69, CD69 (gene 969) 30.8 µM | [6] 34.1 µM | [7] 34 µM
inactive: [4]

COC(=O)c1ccc(C)cc1
not listed: [1]
inactive: all other assays above

CC1COc2ccccc2N1C(=O)C(Cl)Cl (configuration not stated)
inactive: [3] | [6]
active: [2] 8.01 µM | [4] 4.9 µM | [5] 9.65 µM | CD38, CD38 (gene 952) 10.4 µM | CD40, CD40 (gene 958) 7.65 µM | CD69, CD69 (gene 969) 5.91 µM | [7] 13.3 µM

COc1cc(C=O)ccc1OC(=O)C(C)C
inactive: all assays above

c1ccc2sc(SN(C3CCCCC3)C3CCCCC3)nc2c1
inactive: [3] | [5] | [6] | [7]
active: [1] 13.1 µM | [2] 5.57 µM | [4] 5.77 µM | CD38, CD38 (gene 952) 7.65 µM | CD40, CD40 (gene 958) 7.96 µM | CD69, CD69 (gene 969) 5.79 µM

CCc1c(C)cc(N)c(CC)c1N
not listed: [1]
inactive: all other assays above
